In the supplement of paper PMC8253809:

Columns and labels:
Test in all cases: growth inhibition (% activity, log2 RLU normalised to DMSO / staurosporine); higher = more growth inhibition
Settings in all cases: 33 µM
[1] = tested on: DIPGX29 (H3.3 K27M diffuse intrinsic pontine glioma line)
Outline: (§1)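 Approved drugs were tested in triplicate at a single final concentration of about 33 μM for 7 days at 37 °C, 5% CO2, on pHGG cell lines and H9-derived neural stem cells. Readout was CellTiter-Glo luminescence, log2-transformed and scaled per plate to % activity between solvent and positive control wells. The median over replicates gives the growth-inhibition value.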

[2] = tested on: DIPGX37 (H3.3 K27M diffuse intrinsic pontine glioma line)
Outline: as §1

[3] = tested on: DIPGX7 (H3.3 K27M diffuse intrinsic pontine glioma line)
Outline: as §1

[4] = tested on: DIPGX9 (diffuse intrinsic pontine glioma line)
Outline: as §1

[5] = tested on: HGGX39 (paediatric high-grade glioma line)
Outline: as §1

[6] = tested on: HGGX6 (H3.3 G34R paediatric high-grade glioma line)
Outline: as §1

[7] = tested on: HNSC
Outline: as §1

[8] = tested on: SUDIPGIV (diffuse intrinsic pontine glioma line)
Outline: as §1

[9] = tested on: SUDIPGVI (diffuse intrinsic pontine glioma line)
Outline: as §1

[10] = tested on: SUDIPGXIII (diffuse intrinsic pontine glioma line)
Outline: as §1

SMILES | growth inhibition [1] | growth inhibition [2] | growth inhibition [3] | growth inhibition [4] | growth inhibition [5] | growth inhibition [6] | growth inhibition [7] | growth inhibition [8] | growth inhibition [9] | growth inhibition [10]
CCOC(=O)[C@H](CCc1ccccc1)N[C@H]1CCc2ccccc2N(CC(=O)O)C1=O | -0.274% | -0.666% | 0.62% | -1.51% | -0.668% | -3.48% | 0.9% | -2.69% | -7.43% | -0.0284%
Clc1ccc(COC(Cn2ccnc2)c2ccc(Cl)cc2Cl)cc1 (stereo not given) | 1.53% | 4.62% | 0.954% | 4% | 9.31% | 8.25% | 7.53% | 11.7% | 1.21% | 7.66%
C#CC1(O)CCC2C3CCc4cc(OC)ccc4C3CCC21C (stereo not given) | 0.518% | -0.765% | -0.178% | 1.8% | 0.428% | 1.53% | -0.897% | -1.25% | 2.06% | -0.164%
CN(C)C(=N)NC(=N)N | -1.21% | -7.32% | -1.41% | -1.73% | -3.04% | -0.131% | -0.258% | -2.86% | -9.44% | -1.47%
CC(CN(C)C)CN1c2ccccc2CCc2ccccc21 (stereo not given) | -1.45% | -0.198% | -0.333% | -0.216% | 4.41% | -2.56% | 3.02% | 1.48% | 0.808% | -0.414%
COc1nc(N)nc2c1ncn2[C@@H]1O[C@H](CO)[C@@H](O)[C@@H]1O | -0.0296% | -1.39% | -1.6% | 1.18% | 2.74% | 1% | -1.01% | 0.63% | 0.545% | -2.52%
COC(=O)C1=C(C#N)NC(C)=C(C(=O)OC(C)C)C1c1cccc([N+](=O)[O-])c1 (stereo not given) | -1.9% | -0.628% | -0.445% | -1.03% | -1.34% | -3.12% | 5% | -1.37% | -1.47% | 1.7%
CC[C@@]1(O)C(=O)OCc2c1cc1n(c2=O)Cc2cc3c(CN(C)C)c(O)ccc3nc2-1 | 12.9% | 21.8% | 37.9% | 51.6% | 40.2% | 17.2% | 53.9% | 48.4% | 7.54% | 4.79%
CC(=O)O[C@]1(C(C)=O)CC[C@H]2[C@@H]3C[C@H](C)C4=CC(=O)C=C[C@]4(C)[C@@]3(F)[C@@H](O)C[C@@]21C | 1.69% | 3.28% | 0.393% | 5.69% | 4.16% | -1.08% | 0.0126% | -1.42% | 3.88% | 1.16%
O=C1CC[C@@H](C(=O)N2CSC[C@H]2C(=O)O)N1 | 2.29% | 1.19% | 1.62% | 1.89% | 3.63% | 2.97% | 2.12% | 1.86% | 2.32% | -0.296%
CC(C)[C@H](N)C(=O)OCC(CO)OCn1cnc2c(=O)[nH]c(N)nc21 (stereo not given in full) | -0.214% | 1.96% | -0.125% | 0.141% | 0.816% | -2.7% | 0.0503% | 0.2% | -2.51% | 1.45%
COc1ccc(Cl)cc1C(=O)NCCc1ccc(S(=O)(=O)NC(=O)NC2CCCCC2)cc1 | -0.549% | 1.98% | -0.628% | -1.16% | 1.11% | 0.0176% | 2.28% | 0.343% | 1.26% | -1.12%
O=C(NC[C@H]1CN(c2ccc(N3CCOCC3=O)cc2)C(=O)O1)c1ccc(Cl)s1 | -0.891% | 0.377% | -0.155% | -1.03% | 0.0326% | 0.545% | 0.606% | 3.01% | -0.593% | 1.19%
Cc1nnc(C(C)C)n1C1C[C@H]2CC[C@@H](C1)N2CC[C@H](NC(=O)C1CCC(F)(F)CC1)c1ccccc1 (stereo in doubt) | 0.752% | 1.42% | 6.87% | 1.45% | 1.14% | -3.69% | 45.9% | -0.251% | -0.429% | -1.27%
O=C(C[S+]([O-])Cc1ccco1)NC/C=C\COc1cc(CN2CCCCC2)ccn1 (stereo not given) | -1.37% | -2.72% | 0.0817% | -0.604% | -0.28% | 0.0479% | -2.82% | -2.24% | -1.66% | -2.4%
CCN(CC)CCNC(C(=O)OCCC(C)C)c1ccccc1 (stereo not given) | 2% | -0.0996% | 4.26% | 1.08% | 0.0597% | 0.247% | 74.6% | 1.14% | -6.42% | 2.01%
N[C@@H](Cc1cc(I)c(Oc2ccc(O)c(I)c2)c(I)c1)C(=O)O | 3.32% | 3.94% | 1.41% | 2.64% | 5.93% | -3.21% | 13.2% | 14.9% | 10.1% | 0.729%
